Experimental data taken from PubChem BioAssay (NCI).
The panel holds about 83,000 compounds, 20% with a hit somewhere; the sample as a whole holds those more often.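 Results are percent growth after 48 hours of single-concentration exposure. 100 means growth as in untreated cells, lower positive values show inhibition; negative values down to -100 show cell death.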 The source made the active and inactive calls. The calls were made as follows: active = growth percent below 10; inactive = the rest.

Key:
Test in all cases: NCI-60 one-dose screen, 48 h (100 = growth as untreated, 0 = no growth, -100 = all killed)
Settings in all cases: 10 µM unless noted
[1] = system: RPMI-8226 leukemia
[2] = system: OVCAR-8 ovarian
[3] = system: OVCAR-5 ovarian
[4] = system: SK-OV-3 ovarian
[5] = system: OVCAR-3 ovarian
[6] = system: HS 578T breast
[7] = system: NCI/ADR-RES ovarian
[8] = system: T-47D breast
[9] = system: OVCAR-4 ovarian
[10] = system: IGROV1 ovarian

Measured: growth

O=C1/C(=N/O)CCc2ccccc21
active: [5] -6.51%
inactive: [1] 72.9% | [2] 95.6% | [3] 108% | [4] 100% | [6] 95% | [7] 102% | [8] 100%

Clc1ccc(CCC(Cn2ccnc2)Sc2c(Cl)cccc2Cl)cc1 (stereo not given)
inactive: [1] 25.2% | [2] 63.8% | [3] 68% | [4] 91.1% | [5] 59.4% | [6] 90.8% | [7] 28.2% | [8] 39.5%

CN(C)c1nc(N)nc(Cn2c(-c3nonc3N)nc3ccccc32)n1
inactive: [1] 87.9% | [2] 91.9% | [9] 87.8% | [4] 88.8% | [10] 95.7% | [5] 98% | [6] 77.4% | [7] 73.6% | [8] 89.7%

O=C(c1nn(-c2ccc(Cl)cc2)cc1O)n1nc(C(F)(F)F)cc1-c1ccccc1
active: [1] -10.4% | [5] -1.65%
inactive: [2] 22.9% | [9] 29.2% | [4] 23.2% | [10] 34.9% | [6] 15.8% | [7] 19.4% | [8] 44.9%

Nc1ncc(-c2cnn(C3CCNCC3)c2)cc1-c1nc2cc(Cl)ccc2o1
active: [1] -81% | [2] -52.5% | [9] -83.1% | [4] -81.5% | [5] -100% | [6] -68.4% | [7] -50.5% | [8] -77.4%

COc1ccc2c(c1)C(=O)/C(=C/c1ccc([N+](=O)[O-])s1)O2
active: [1] -12% | [2] -5.24% | [9] -45% | [10] -58.3% | [5] -35.7% | [6] -6.61% | [8] -49.1%
inactive: [4] 74.6% | [7] 27.3%

Nc1ccc(S(=O)(=O)Nc2ncccn2)cc1
inactive: [1] 112% | [2] 102% | [9] 112% | [4] 116% | [10] 116% | [5] 115% | [6] 133% | [7] 105%

Cc1cc(C(C)(C)C)cc(C)c1CC1=NCCN1
inactive: [1] 114% | [2] 107% | [9] 117% | [4] 124% | [10] 108% | [5] 112% | [6] 102% | [7] 101%

O=[P@@]1(c2ccccc2)O[C@H](COCc2ccccc2)[C@@H](OCc2ccccc2)[C@H](OCc2ccccc2)[C@H]1NCc1ccccc1
active: [1] 5.97%
inactive: [2] 23.7% | [3] 11.8% | [4] 41.7% | [6] 49.9% | [8] 15.9%

CCCn1cnc2c1c(=O)n(CCCCC(C)=O)c(=O)n2C
inactive: [1] 101% | [2] 98.3% | [9] 97.1% | [4] 95.1% | [10] 97.6% | [5] 115% | [6] 104% | [7] 108% | [8] 99%

COc1cc(/C=C2\CCC/C(=C\c3ccc(OCC4CO4)c(OC)c3)C2=O)ccc1OCC1CO1 (stereo not given)
active: [1] -2.29% | [2] 0.499% | [10] -12.6% | [5] -22.8%
inactive: [9] 47.1% | [4] 20.1% | [6] 23.4% | [7] 56.8% | [8] 46.3%

CCCOc1ccc2c(c1)CC[C@@H]1[C@@H]2CC[C@@]2(C)[C@H]1CC[C@]2(C)O
inactive: [1] 56.5% | [2] 74% | [9] 81% | [4] 75.3% | [10] 118% | [6] 85% | [7] 79.7% | [8] 83.4%

Cc1c(NCc2nnc3n(Cc4ccccc4)c(=O)c4c5c(sc4n23)CCCC5)c(=O)n(-c2ccccc2)n1C
inactive: [1] 97.5% | [2] 86.3% | [9] 74.7% | [4] 120% | [5] 87.3% | [6] 90.7% | [7] 85.6% | [8] 84%

C=C1c2c(C)nn(-c3ccc(C#CCOC4OC(CO)C(O)C(O)C4O)cc3)c2N(C)C23C[C@H]1C1(C)c4c(C)nn(-c5ccc(C#CCOC6OC(CO)C(O)C(O)C6O)cc5)c4N(C)C(C)(C[C@H]12)C3 (stereo not given in full)
active: [1] -36.4% | [5] 3.73% | [6] 1.04% | [8] 7.11%
inactive: [2] 12% | [9] 14.7% | [4] 15.3% | [10] 24.7% | [7] 77.2%

O=C(CCc1nnc(SCc2ccccc2)s1)c1nc2ccccc2[nH]1
inactive: [1] 82.9% | [3] 99.2% | [9] 85.7% | [4] 103% | [10] 103% | [5] 106% | [6] 106% | [7] 87.1% | [8] 95%

Cc1nc2c(O)cccc2cc1CO
inactive: [1] 113% | [2] 120% | [9] 100% | [10] 120% | [6] 130% | [7] 96.1% | [8] 99.4%

O=C1CC(=O)N(c2ccccc2)O1
inactive: [1] 105% | [3] 92.9% | [9] 110% | [4] 98.4% | [10] 99% | [5] 118% | [6] 110% | [7] 101% | [8] 97.5%

CCc1[nH]nc(-c2ccc(OC)cc2)c1-c1ccccc1OCCN(CC)CC
inactive: [1] 97.5% | [2] 107% | [4] 91.8% | [10] 98.6% | [5] 104% | [6] 99.4% | [7] 100% | [8] 97.4%

Cc1cc2c(C#N)n3c(c2cc1C)C(=O)C(c1ccccc1)Oc1ccccc1-3 (stereo not given)
inactive: [1] 29.6% | [3] 48.6% | [9] 22.4% | [4] 39.6% | [10] 48.8% | [5] 25.3% | [6] 46.2% | [7] 25.8% | [8] 15.2%

CC[C@]1(O)CC2CN(CCc3c([nH]c4ccccc34)[C@@](C(=O)OC)(c3cc4c(cc3OC)N(C)[C@H]3[C@@](O)(C(=O)OC)[C@H](OC(C)=O)[C@]5(CC)C=CCN6CC[C@]43[C@@H]65)C2)C1 (stereo not given in full)
inactive: [2] 12.6% | [9] 33.2% | [6] 29.7%
active: [1] 2.81% | [5] -56%

O=C(CSc1nc2c(n1Nc1ccccc1)-c1ccccc1SC2)Nc1nc(-c2ccc(Cl)cc2)cs1
active: [9] 8.37%
inactive: [1] 86.1% | [3] 93.6% | [4] 82.9% | [10] 86% | [5] 65.7% | [6] 23.4% | [7] 66% | [8] 66.8%

CCCCC(C#N)C(N)=O (stereo not given)
inactive: [1] 102% | [3] 106% | [9] 107% | [4] 98.1% | [10] 113% | [6] 101% | [7] 105% | [8] 100%

Nc1ccc(C2=NN(c3ccccc3)C(c3ccc(Cl)cc3)C2)cc1 (stereo not given)
inactive: [3] 84.2% | [9] 96.7% | [4] 90.1% | [10] 94.5% | [5] 51.7% | [6] 102% | [7] 89.6% | [8] 63.8%
active: [1] -20.1%

COc1cc(/C=C/C(=O)c2c(-c3ccc(F)cc3)nc3sc(C)nn23)cc(OC)c1OC
active: [1] 0.772% | [5] -16.4% | [8] -8.41%
inactive: [3] 18.7% | [9] 44.1% | [4] 15.5% | [10] 28.7% | [6] 50.1% | [7] 23.4%

Clc1ccc(-c2nc(-c3cccs3)no2)c(Cl)c1
inactive: [1] 86% | [2] 97.1% | [4] 93.9% | [10] 66.8% | [6] 96.1% | [7] 103% | [8] 51.7%

CC1CC(C)/C(=N/NC(N)=O)C(C(O)CC2CCC(=O)NC2=O)C1 (stereo not given)
inactive: [1] 50.4% | [3] 52.1% | [9] 57.7% | [4] 49.2% | [10] 30.1% | [5] 53.6% | [6] 10% | [7] 42.6% | [8] 42.5%

CO[C@H]1/C=C/O[C@@]2(C)Oc3c(C)c(O)c4c(O)c(c(/C=N/N5CCN(C)CC5)c(O)c4c3C2=O)NC(=O)/C(C)=C\C=C\C(C)[C@H](O)[C@@H](C)[C@@H](O)[C@@H](C)[C@@H](OC(C)=O)[C@@H]1C (stereo not given in full)
inactive: [1] 108% | [2] 100% | [9] 103% | [5] 107% | [6] 109% | [7] 105% | [8] 107%

CCCCOc1ccc(C(C)(C)c2ccc(OCCCC)cc2)cc1
inactive: [1] 91% | [3] 109% | [9] 108% | [4] 94.6% | [10] 103% | [5] 106% | [6] 105% | [7] 101% | [8] 90.2%

COc1ccc(-c2nn(-c3ccccc3)cc2/C=C2\SC(=S)N(CCc3ccc(O)cc3)C2=O)cc1
inactive: [1] 70.2% | [3] 99.7% | [9] 78.7% | [4] 98.8% | [10] 78.6% | [5] 94% | [6] 79.1% | [7] 90.3% | [8] 56.3%

COc1ccc(COC(C)=O)cc1
inactive: [1] 103% | [3] 98.1% | [9] 120% | [4] 113% | [5] 110% | [6] 105% | [7] 116% | [8] 102%

Nc1nc(SCc2ccccc2Cl)c(-c2ccccc2)c(SCc2ccccc2Cl)n1
inactive: [1] 81.8% | [2] 98.4% | [9] 95.8% | [10] 97.4% | [5] 101% | [6] 93.4% | [7] 90.7% | [8] 58.4%
